# Values joined by “and” are separate entries in the source; they are usually repeats but may differ in a detail not shown here. Equal values may be shown once. The full ranking holds about 2,900 compounds; the median of “NF-kB SEAP reporter activity, fold change vs agonist alone” is about 0.99, and the highest 2% start at about 2.6. The sample holds the highest values, similar compounds and a random draw of the others, so the mix is not that of the screen.
# Experiments:
# RAW-Dual [1] = test: NF-kB SEAP reporter activity, fold change vs agonist alone; cytotoxicity flag (confluency mask): not cytotoxic; higher = enhanced NF-kB activity
# How it was run: (§1)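 RAW-Dual macrophages were seeded in DMEM at 50,000 cells/well in 384-well plates, given 50 nL of library stock by pin tool, and given a PRR agonist 1 h later. Plates were held at 37 °C, 5% CO2 for 20 hours, after which supernatant was read for IRF by QuantiLuc luminescence and for NF-κB by QuantiBlue absorbance at 620 nm. Reporter activity is expressed as fold change over wells that received agonist alone. A well was called cytotoxic when IncuCyte confluency fell below 70% of agonist controls in both mask sets.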
# RAW-Dual [2] = test: NF-kB SEAP reporter activity, fold change vs agonist alone; higher = enhanced NF-kB activity
# How it was run: as §1
# RAW-Dual [3] = test: NF-kB SEAP reporter activity, fold change vs agonist alone; cytotoxicity flag (confluency mask): cytotoxic (confluency <70% of control); higher = enhanced NF-kB activity
# How it was run: as §1
# [4] = agonist: ODN 1826 (TLR9) 0.5 ug/mL
# [5] = agonist: Pam2CSK4 (TLR2/6) 0.1 ug/mL
# [6] = agonist: Pam3CSK4 (TLR2/1) 0.1 ug/mL
# [7] = library stock concentration (final ~1000-fold dilution): 10 mM, cytotoxicity flag (confluency mask): not cytotoxic, agonist: Imiquimod (TLR7) […]
# [8] = library stock concentration (final ~1000-fold dilution): 10 mM, cytotoxicity flag (confluency mask): not cytotoxic, agonist: MPLA (TLR4) […]
# [9] = library stock concentration (final ~1000-fold dilution): 10 mM water, cytotoxicity flag (confluency mask): not cytotoxic, agonist: Imiquimod (TLR7) […]
# [10] = library stock concentration (final ~1000-fold dilution): 10 mM water, cytotoxicity flag (confluency mask): not cytotoxic, agonist: MPLA (TLR4) […]
smiles,measurement,setting,value
CN1C2=C3N=c4ccccc4=C3CCN2C(=O)c2ccccc21.Cl (library stock concentration (final ~1000-fold dilution): 10 mM),NF-kB SEAP reporter activity,RAW-Dual [1]; agonist: LPS (TLR4) 0.1 ug/mL,1.21
same,NF-kB SEAP reporter activity,RAW-Dual [1]; [4],0.594
same,NF-kB SEAP reporter activity,RAW-Dual [1]; [5],1.28
same,NF-kB SEAP reporter activity,RAW-Dual [1]; [6],1.1
CN1C2=C3N=c4ccccc4=C3CCN2C(=O)c2ccccc21.Cl,NF-kB SEAP reporter activity,RAW-Dual [2]; [7],0.969
same,NF-kB SEAP reporter activity,RAW-Dual [2]; [8],0.999
N#CCC(C1CCCC1)n1cc(-c2ncnc3[nH]ccc23)cn1 (centres undefined) (library stock concentration (final ~1000-fold dilution): 10 mM),NF-kB SEAP reporter activity,RAW-Dual [1]; agonist: LPS (TLR4) 0.1 ug/mL,0.995 and 0.96 and 0.998
same,NF-kB SEAP reporter activity,RAW-Dual [1]; [4],2.7 and 1.88 and 2.86
same,NF-kB SEAP reporter activity,RAW-Dual [1]; [5],1.81 and 1.49 and 1.69
same,NF-kB SEAP reporter activity,RAW-Dual [1]; [6],2.14 and 2.16 and 2.67
N#CCC1(n2cc(-c3ncnc4[nH]ccc34)cn2)CN(C2CCN(C(=O)c3ccnc(C(F)(F)F)c3F)CC2)C1 (library stock concentration (final ~1000-fold dilution): 10 mM),NF-kB SEAP reporter activity,RAW-Dual [1]; agonist: LPS (TLR4) 0.1 ug/mL,0.591
same,NF-kB SEAP reporter activity,RAW-Dual [1]; [4],1.09
same,NF-kB SEAP reporter activity,RAW-Dual [1]; [5],1.11
same,NF-kB SEAP reporter activity,RAW-Dual [1]; [6],1.03
CCS(=O)(=O)N1CC(CC#N)(n2cc(-c3ncnc4[nH]ccc34)cn2)C1 (library stock concentration (final ~1000-fold dilution): 10 mM),NF-kB SEAP reporter activity,RAW-Dual [1]; agonist: LPS (TLR4) 0.1 ug/mL,1.65 and 0.788
same,NF-kB SEAP reporter activity,RAW-Dual [1]; [4],1.96 and 2.12
same,NF-kB SEAP reporter activity,RAW-Dual [1]; [5],1.19 and 1.64
same,NF-kB SEAP reporter activity,RAW-Dual [1]; [6],1.77 and 2.42
N#CCC1(n2cc(-c3ncnc4[nH]ccc34)cn2)CN(C2CCN(C(=O)c3ccnc(C(F)(F)F)c3F)CC2)C1,NF-kB SEAP reporter activity,RAW-Dual [2]; [7],0.89
same,NF-kB SEAP reporter activity,RAW-Dual [2]; [8],0.922
CC(C)(C)N.CCCC(NC(C)C(=O)N1C(C(=O)O)CC2CCCCC21)C(=O)OCC (centres undefined) (library stock concentration (final ~1000-fold dilution): 10 mM water),NF-kB SEAP reporter activity,RAW-Dual [1]; agonist: LPS (TLR4) 0.1 ug/mL,1.05
same,NF-kB SEAP reporter activity,RAW-Dual [1]; [4],1.13
same,NF-kB SEAP reporter activity,RAW-Dual [1]; [5],1.17
same,NF-kB SEAP reporter activity,RAW-Dual [1]; [6],1.02
CC(C)(C)N.CCCC(NC(C)C(=O)N1C(C(=O)O)CC2CCCCC21)C(=O)OCC (centres undefined),NF-kB SEAP reporter activity,RAW-Dual [2]; [9],0.909
same,NF-kB SEAP reporter activity,RAW-Dual [2]; [10],1.04
CC(C)(C)Cn1c(N)nc2ccc(-c3[nH]c(C(C)(C)C)nc3-c3ccc(F)cc3)nc21.CS(=O)(=O)O.CS(=O)(=O)O (library stock concentration (final ~1000-fold dilution): 10 mM water),NF-kB SEAP reporter activity,RAW-Dual [1]; agonist: LPS (TLR4) 0.1 ug/mL,1.03
same,NF-kB SEAP reporter activity,RAW-Dual [1]; [4],0.512
same,NF-kB SEAP reporter activity,RAW-Dual [1]; [5],0.242
same,NF-kB SEAP reporter activity,RAW-Dual [1]; [6],0.506
CC(C)(C)Cn1c(N)nc2ccc(-c3[nH]c(C(C)(C)C)nc3-c3ccc(F)cc3)nc21.CS(=O)(=O)O.CS(=O)(=O)O,NF-kB SEAP reporter activity,RAW-Dual [2]; [9],0.303
same,NF-kB SEAP reporter activity,RAW-Dual [2]; [10],0.892
C1=CCOCc2cc(ccc2OCCN2CCCC2)Nc2nccc(n2)-c2cccc(c2)COC1 (library stock concentration (final ~1000-fold dilution): 10 mM),NF-kB SEAP reporter activity,RAW-Dual [3]; agonist: LPS (TLR4) 0.1 ug/mL,0.498
same,NF-kB SEAP reporter activity,RAW-Dual [3]; [4],0.245
same,NF-kB SEAP reporter activity,RAW-Dual [3]; [5],0.176
same,NF-kB SEAP reporter activity,RAW-Dual [3]; [6],0.256
C1=CCOCc2cc(ccc2OCCN2CCCC2)Nc2nccc(n2)-c2cccc(c2)COC1,NF-kB SEAP reporter activity,"RAW-Dual [2]; library stock concentration (final ~1000-fold dilution): 10 mM, cytotoxicity flag (confluency mask): cytotoxic (confluency <70% of control), agonist: Imiquimod (TLR7) […]",1.52
same,NF-kB SEAP reporter activity,"RAW-Dual [2]; library stock concentration (final ~1000-fold dilution): 10 mM, cytotoxicity flag (confluency mask): cytotoxic (confluency <70% of control), agonist: MPLA (TLR4) […]",0.838
CC(C)n1cc(-c2ccc3c(c2)N(C)CC3)c2c(NS(=O)(=O)c3ccn(C)n3)ccnc21 (library stock concentration (final ~1000-fold dilution): 10 mM),NF-kB SEAP reporter activity,RAW-Dual [1]; agonist: LPS (TLR4) 0.1 ug/mL,1.25
same,NF-kB SEAP reporter activity,RAW-Dual [1]; [4],1.12
same,NF-kB SEAP reporter activity,RAW-Dual [1]; [5],1.14
same,NF-kB SEAP reporter activity,RAW-Dual [1]; [6],1.07
CC(C)n1cc(-c2ccc3c(c2)N(C)CC3)c2c(NS(=O)(=O)c3ccn(C)n3)ccnc21,NF-kB SEAP reporter activity,RAW-Dual [2]; [7],0.948
same,NF-kB SEAP reporter activity,RAW-Dual [2]; [8],1.02
O=C1c2c(O)cc(O)cc2OC(c2cc(O)c(O)c(O)c2)C1O (centres undefined),NF-kB SEAP reporter activity,RAW-Dual [2]; [7],0.946
same,NF-kB SEAP reporter activity,RAW-Dual [2]; [8],1.07
O=C1c2c(O)cc(O)cc2OC(c2cc(O)c(O)c(O)c2)C1O (centres undefined) (library stock concentration (final ~1000-fold dilution): 10 mM),NF-kB SEAP reporter activity,RAW-Dual [1]; agonist: LPS (TLR4) 0.1 ug/mL,0.954
same,NF-kB SEAP reporter activity,RAW-Dual [1]; [4],1.02
same,NF-kB SEAP reporter activity,RAW-Dual [1]; [5],0.798
same,NF-kB SEAP reporter activity,RAW-Dual [1]; [6],0.657
CC(C)(C)NC(=O)c1cncn1C1CCN(c2ccc(-c3nnc(C(F)(F)F)o3)cn2)CC1,NF-kB SEAP reporter activity,RAW-Dual [2]; [7],1.87
same,NF-kB SEAP reporter activity,RAW-Dual [2]; [8],2.37
CC(C)(C)NC(=O)c1cncn1C1CCN(c2ccc(-c3nnc(C(F)(F)F)o3)cn2)CC1 (library stock concentration (final ~1000-fold dilution): 10 mM),NF-kB SEAP reporter activity,RAW-Dual [1]; agonist: LPS (TLR4) 0.1 ug/mL,6.27
same,NF-kB SEAP reporter activity,RAW-Dual [1]; [4],3.15
same,NF-kB SEAP reporter activity,RAW-Dual [1]; [5],1.66
same,NF-kB SEAP reporter activity,RAW-Dual [1]; [6],2.84
CC1(C)CCC2(C(=O)O)CCC3(C)C(=CCC4C5(C)CCC(=O)C(C)(C)C5CCC43C)C2C1 (centres undefined) (library stock concentration (final ~1000-fold dilution): 10 mM),NF-kB SEAP reporter activity,RAW-Dual [1]; agonist: LPS (TLR4) 0.1 ug/mL,0.91
same,NF-kB SEAP reporter activity,RAW-Dual [1]; [4],0.824
same,NF-kB SEAP reporter activity,RAW-Dual [1]; [5],0.664
same,NF-kB SEAP reporter activity,RAW-Dual [1]; [6],0.842
CC1(C)CCC2(C(=O)O)CCC3(C)C(=CCC4C5(C)CCC(=O)C(C)(C)C5CCC43C)C2C1 (centres undefined),NF-kB SEAP reporter activity,RAW-Dual [2]; [7],0.8
same,NF-kB SEAP reporter activity,RAW-Dual [2]; [8],1.27
CC(=O)N1c2ccc(-c3ccc(C(=O)O)cc3)cc2C(Nc2ccc(Cl)cc2)CC1C (centres undefined),NF-kB SEAP reporter activity,RAW-Dual [2]; [7],1.56
same,NF-kB SEAP reporter activity,RAW-Dual [2]; [8],2.37
CC(=O)N1c2ccc(-c3ccc(C(=O)O)cc3)cc2C(Nc2ccc(Cl)cc2)CC1C (centres undefined) (library stock concentration (final ~1000-fold dilution): 10 mM),NF-kB SEAP reporter activity,RAW-Dual [1]; agonist: LPS (TLR4) 0.1 ug/mL,4.2
same,NF-kB SEAP reporter activity,RAW-Dual [1]; [4],2.49
same,NF-kB SEAP reporter activity,RAW-Dual [1]; [5],1.06
same,NF-kB SEAP reporter activity,RAW-Dual [1]; [6],1.85
CC(=O)OC12COC1CC(O)C1(C)C(=O)C(O)C3=C(C)C(OC(=O)C(O)C(NC(=O)OC(C)(C)C)c4ccccc4)CC(O)(C(OC(=O)c4ccccc4)C21)C3(C)C.O.O.O (centres undefined),NF-kB SEAP reporter activity,RAW-Dual [2]; [7],1.07
same,NF-kB SEAP reporter activity,RAW-Dual [2]; [8],1.23
CC(=O)OC12COC1CC(O)C1(C)C(=O)C(O)C3=C(C)C(OC(=O)C(O)C(NC(=O)OC(C)(C)C)c4ccccc4)CC(O)(C(OC(=O)c4ccccc4)C21)C3(C)C.O.O.O (centres undefined) (library stock concentration (final ~1000-fold dilution): 10 mM),NF-kB SEAP reporter activity,RAW-Dual [1]; agonist: LPS (TLR4) 0.1 ug/mL,1.26
same,NF-kB SEAP reporter activity,RAW-Dual [1]; [4],0.91
same,NF-kB SEAP reporter activity,RAW-Dual [1]; [5],0.697
same,NF-kB SEAP reporter activity,RAW-Dual [1]; [6],0.713

# Source: the supplement of paper PMC10037445
